# Measured values from PubChem BioAssay AID808 (Columbia University Molecular Screening Center, 2007).
# The whole screen tested about 93,000 compounds, of which about 180 (0.19%) were called active. Many of the other results were omitted from the sample, so actives are more common in it than they were. Values without a mark were called inactive.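 Rule for the calls: active = activation above the screen mean plus 3 SD, with well images confirming the hit on visual review (cut at about 28% in these data, passing the limit was not always enough); inconclusive = activation above that limit but images do not confirm it; inactive = activation not above that limit.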
# Experiment: enhancers of endothelial VCAM-1 upregulation by TNFa – imaging, HUVEC, TNFa stimulus, immunofluorescence, primary screen (AID 808);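 note: signal is the number of cytoplasmic VCAM-1 stained grains per positive cell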
# Details: HUVEC TNFa-stimulated VCAM-1 immunofluorescence, high-content imaging; at 2 µM; stronger effect = higher value; scaled per plate to unstimulated/TNFa-only wells
row,SMILES,activation
1,CC1(C)C/C(=C(/C#N)C(N)=O)CCO1,3.2%
2,O=C(Nc1ccc(F)cc1)c1cccnc1N1CCOCC1,-3.5%
3,COc1ccc(CCN(Cc2cc3cccc(C)c3[nH]c2=O)C(=O)N2CCCC2)cc1OC,-91.4%
4,O=C(CCCn1c(=O)[nH]c2cc(Cl)ccc2c1=O)NCCN1CCN(c2ccccc2)CC1,4%
5,Cc1cccc(OCCCC(=O)Nc2ccc(S(=O)(=O)N3CCCC3)cc2)c1,-20.4%
6,CCC(=O)Nc1ccc(S(=O)(=O)NCC2CCCO2)cc1 (centres undefined),-5.4%
7,COc1ccc(CC(=O)Nc2sc(Cc3ccccc3)c(C)c2C(N)=O)cc1,8.4%
8,Cc1ccc2c(Cl)c(C(=O)NCCCn3ccnc3)sc2c1,-28.3%
9,C/C(=C\C(=O)c1cccnc1)Nc1ccc(C)c(C)c1,-89.1%
10,CCOC(=O)CCc1c(C)c(C#N)c2[nH]c3ccccc3n2c1=O,0.5%
11,C/C(=C\C(=O)c1ccccc1)Nc1cccc(O)c1,2.2%
12,CCCN1C(=O)C(NC(C)=O)c2cc(OC)ccc21 (centres undefined),-5.9%
13,COc1ccc(OC)c(N=Cc2c(O)[nH]c3ccccc23)c1,41.3% (active)
14,CCOC(=O)CSc1nc2c(c(=O)n(C)c(=O)n2C)n1Cc1ccccc1F,-0.2%
15,COC(=O)c1ccc(NC(=O)Nc2ccc(C)cc2)cc1,-1.4%
16,CCN(CC)P(=O)(/C(Cl)=C\Nc1c(C)n(C)n(-c2ccccc2)c1=O)N(CC)CC,10.1%
17,Oc1ccc2nc(Cc3ccccc3)[nH]c2c1,5.6%
18,CCCCN(C)C(=O)C1CCN(Cc2ccccn2)CC1,35.5% (active)
19,COc1cc(/C=N/NC(=O)Nc2ccccc2)ccc1OCCOc1ccccc1C,-51.1%
20,c1ccc(CSc2nnc(-c3ccco3)n2Cc2ccccc2)cc1,1.1%
21,CCOC(=O)NCc1ccc2c(c1)OCO2,-8.2%
22,COc1ccc(C(=O)OCC(=O)NCC2CCCCC2)cc1S(=O)(=O)N1CCCc2ccccc21,-5.3%
23,CCN(CC)CCCNC(=O)CCc1ccccc1,4.1%
24,CCn1c(NC(=O)c2ccccc2)c(-c2cccs2)c(=O)c2ccccc21,-8.7%
25,CCC(CC)c1nnc(NS(=O)(=O)Cc2ccccc2)s1,11.2%

row,SMILES,activation
1,O=C1CC(Sc2ncn[nH]2)C(=O)N1c1ccccc1 (centres undefined),4.7%
2,CC(C)N1C(=O)C2C(C(=O)NC3CCCCC3)C3C=CC2(O3)C1C(=O)NC1CCCC1 (centres undefined),-10.8%
3,O=C(NCc1ccco1)c1sc2cccc(F)c2c1Cl,0.7%
4,Cc1cccc(N=C2NC(=O)CS2)c1C,-97.1%
5,O=C(CS(=O)(=O)Cc1ccccc1)NCC1CCCO1 (centres undefined),24.8%
6,Cc1c(-c2ccccc2)nc(N)c(C#N)c1-c1cccs1,-3.7%
7,O=C(CO/N=C/c1ccccc1O)NNC(=O)c1ccccc1Cl,2.1%
8,O=C(CS(=O)(=O)c1cn(Cc2cccc(F)c2)c2ccccc12)N1CCCCC1,-50.1%
9,C=CCn1c(COc2cccc3cccnc23)nnc1SCC(=O)OC,-28.4%
10,Cc1ccc(F)cc1NC(=O)c1ccc2c(c1)OCO2,-96.8%
11,O=C(Nc1ccc2nc3n(c(=O)c2c1)CCCCC3)c1ccccc1Cl,-7.6%
12,O=S(=O)(c1cccs1)N1CCN(Cc2ccccc2)CC1,6.9%
13,Cc1c(Nc2cc(N3CCCC(C)C3)c3nonc3c2[N+](=O)[O-])c(=O)n(-c2ccccc2)n1C (centres undefined),-5.2%
14,CC(C)C(=O)N1CCN(c2nc(-c3ccccc3)c3c(c2C#N)CC(C)(C)OC3)CC1,-36.7%
15,O=C(Nc1ncc2c(n1)CC(c1ccco1)CC2=O)c1ccc(Cl)cc1 (centres undefined),-91.4%
16,O=C(NCCN1CCN(Cc2ccccc2)CC1)c1cc2c(=O)[nH]c3ccccc3c2s1,2.1%
17,CCCc1nc2scc(-c3ccc(C)cc3)c2c(=O)n1N,-5.6%
18,CC1=NN(C(C)C)C(=O)C1,25% (active)
19,CC(CCc1ccccc1)NC(=O)c1ccc(Br)o1 (centres undefined),-95.4%
20,O=C(Nc1nncs1)c1ccccc1NS(=O)(=O)c1cccs1,5.4%
21,COc1ccc(-c2cc(C(F)(F)F)nc(SCCC(=O)NCc3ccco3)n2)cc1,-32.5%
22,O=[N+]([O-])c1ccccc1/C=N/n1c(COc2ccccc2)n[nH]c1=S,-14.7%
23,Cc1cc(Nc2ccccc2)n(CCC#N)n1,-2.1%
24,CCOC(=O)N1CCN(C(=O)CN(c2ccc(C)c(C)c2)S(=O)(=O)c2ccccc2)CC1,0.5%
